# High-throughput results deposited in PubChem by National Center for Advancing Translational Sciences (NCATS).
# A selection: hits, their analogues and other compounds. The true share with any hit is near 3%.
# KDM4E inh: inhibitors of human JMJD2E histone demethylase | Potency, µM (doses to about 57.1 µM), for the others: at the top dose activity change, negative = inhibition, usual class: inhibitors | B2RXH2 | JMJD2E catalytic domain, FDH-coupled NADH fluorescence (FDH is formaldehyde dehydrogenase) | 1.6% of 230,000 active; active = well fitted inhibition curve with a large enough effect, not every such curve was filed as active; inconclusive = small, poorly fitted or top-dose-only effect, or another doubt; inactive = no such curve, though single readings can be large or run the other way;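 note: potency is the fitted concentration of half-maximal effect; 0% = wells with enzyme and -100% = buffer wells without enzyme; nearly all actives have a fitted effect of over 50% in size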
# Target sequence (B2RXH2 1-337 limits assumed): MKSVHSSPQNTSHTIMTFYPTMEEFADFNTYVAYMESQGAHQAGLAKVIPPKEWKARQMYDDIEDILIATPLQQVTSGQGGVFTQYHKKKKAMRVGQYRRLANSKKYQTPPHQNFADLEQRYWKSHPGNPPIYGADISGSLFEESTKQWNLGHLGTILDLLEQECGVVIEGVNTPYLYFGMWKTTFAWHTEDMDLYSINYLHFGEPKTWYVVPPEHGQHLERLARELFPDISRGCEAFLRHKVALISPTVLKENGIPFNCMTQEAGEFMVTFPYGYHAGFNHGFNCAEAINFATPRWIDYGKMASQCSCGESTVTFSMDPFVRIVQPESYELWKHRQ
# FBPA coupling cs: inhibits coupling enzyme system, counter-screen for aldolase hits; 0.67% of 290,000 active; coupling enzyme system counterscreen, AmpLite Red fluorescence; activity change, negative = inhibition, % at 58.2 µM, hits read low; in the data active = activity change below about -30%
#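 Coupling enzymes only (glyceraldehyde-3-phosphate) + compound, at 57.5 uM final, 10 min RT; add substrate/coupling/AmpLite Red mix, 20 min RT; fluorescence ex 525/em 598 nm. Actives flag coupling-system interference.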
# Tau FP inhib: inhibitors of human tau fibril formation. P10636. K18 P301L tau heparin fibrillization, Alexa594 FP, 6 h. Potency, µM (top dose mostly 57.7 µM), inactives show at the highest dose activity, negative = inhibition, most hits filed as inhibitors. 0.39% of 280,000 active. AID 1468; note: potency is the fitted concentration of half-maximal effect; nearly all actives have a fitted effect of over 55% in size
# Target sequence (P10636 561-689 P618L limits assumed): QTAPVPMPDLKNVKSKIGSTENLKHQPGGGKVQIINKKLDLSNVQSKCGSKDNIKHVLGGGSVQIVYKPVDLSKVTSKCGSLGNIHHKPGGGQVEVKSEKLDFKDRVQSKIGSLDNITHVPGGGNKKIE
#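 Steps: dispense K18 P301L tau (15 uM plus 0.24 uM Alexa 594 tracer, final) in pH 7 sodium acetate; add compound; add heparin (20 uM final); incubate 6 hr, 37 C; add ThT (30 uM final); after 1 hr ambient, read FP.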
# Tau fluor cs: counter-screen for tau fibril formation inhibitors; tau K18 P301L Alexa594 fluorescence, heparin fibrillization; Potency, µM (top dose mostly 57.7 µM), inactives show at the highest dose activity change, negative = decrease; 0.93% of 280,000 active; AID 1463; note: potency is the fitted concentration of half-maximal effect; nearly all actives have a fitted effect of over 55% in size
#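 Human K18 P301L tau (15 uM unlabeled plus 0.24 uM Alexa 594-labeled, final) in 100 mM sodium acetate pH 7 was mixed with compound and 20 uM heparin and incubated 6 hr at 37 C.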
# Tau ThT inhib: inhibitors of human tau fibril formation, thioflavin T binding; P10636; recombinant tau K18 P301L, heparin-induced fibrillization, ThT fluorescence; Potency, µM (doses to about 57.4 µM), for the others: at the highest dose activity, negative = inhibition, usual class: inhibitors; 2.1% of 270,000 active; AID 1460; note: potency is the fitted concentration of half-maximal effect; nearly all actives have a fitted effect of over 55% in size
#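 ThT emission at 510 nm, taken 1 hr after adding 30 uM dye, quantifies aggregates formed when 20 uM heparin acts on human tau K18 P301L for 6 hr at 37 C.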
# * marks the source's active call; other numbers are inactive results; ? = inconclusive; nt = no result shown; ! = not confirmed by another sample; [ ] = dose if it differs, or a comment. Unless noted, calls come from the whole dose curve; as a rule, active = well fitted curve in the direction sought with a large enough effect; inconclusive = small, poorly fitted or top-dose-only effect, or another doubt; inactive = no such curve, though single readings can be large; an effect the other way counts as inactive or inconclusive. Unless noted, % is set by controls: 0 for no effect and ±100 for the full control effect.
SMILES,KDM4E inh,FBPA coupling cs,Tau FP inhib,Tau fluor cs,Tau ThT inhib
COc1cc2c(cc1OC)-c1c(OC)c(OC)cc3ccnc(c13)C2=O,?,-34.5*!,-20.9%,?,7.08µM*
N#CC1=C2SCN(C3CCCCC3)CN2C(=O)CC1c1ccc(Cl)cc1 (stereo unspecified),nt,nt,?,-23.6%,28.2µM*
Cc1cccc2c1[nH]c1nc(N/N=C\c3ccco3)nnc12,3.5%,-2.0,-6.6%,-27.6%,6.31µM*
CCCC(=O)NCCc1c(I)[nH]c2ccc(OC)cc12,nt,nt,-7.0%,-13.1%,-15.2%
CCOC(=O)C1=C(C)c2ccccc2N(C(=O)OC)C1(C)C(=O)OCC (stereo unspecified),nt,4.2,-0.1%[81.3 µM],-11.3%[81.3 µM],?
Oc1c(/C=N/c2ccccn2)sc2ccccc12,?,-5.0,?,2.82µM*[fluorescent],5.62µM*
COc1ccc(C2CC(c3ccccc3)Oc3cc(C)c(Cl)c(C)c32)cc1 (stereo unspecified),nt,1.3,nt,nt,nt
CN(C)c1ccc(-c2nc(NCc3cccnc3)c3ccccc3n2)cc1,?,-2.7,-9.7%,17.8µM*[quencher],14.1µM*
CN1CCc2c(sc3c2C(=O)NC(c2ccc(-c4cccc(Cl)c4)o2)N3)C1 (stereo unspecified),?,-12.0,?,-14.5%,2.24µM*
COc1ccc(OC)c(/C=N/c2oc(-c3ccco3)c(-c3ccco3)c2C#N)c1,?,-44.1*,1.7%,?,?
Brc1ccc(/C=N/Nc2nc3ccccc3o2)cc1,nt,0.7,nt,nt,nt
CC(C)c1ccc(NS(=O)(=O)c2ccc3[nH]cc(C(=O)NC4CCCCC4)c(=O)c3c2)cc1,nt,nt,3.55µM*,?,?
CC(C)CCNC(=O)c1cn(CC(C)C)c(=O)c2c1c1ccccc1n2C,nt,2.4,nt,nt,nt
COc1ccc(OC)c(NS(=O)(=O)c2ccc3[nH]c4c(c3c2)CCCCC4)c1,nt,nt,2.7%,11.2µM*[quencher],-1.6%
O=C(Nc1ccc(Cl)cn1)c1ccc(-c2cc(Cl)ccc2Cl)o1,3.9%,2.7,?,?,7.94µM*
N#Cc1c(NC(=O)c2ccc(Cn3cc(Br)cn3)o2)sc2c1CCCCC2,?,8.7,8.9%,?,?
COc1cc(/C=N/NC(=O)c2ccc3nc[nH]c3c2)ccc1O,-6.5%,1.1,-3.0%,-18.8%,nt
Fc1ccc(-c2cc(-c3cccs3)cc(-c3ccccc3)n2)cc1,?,0.8,?,-26.1%,-12.0%
COc1cccc(CCNc2ncnc3c2nnn3C)c1,nt,nt,-10.1%,3.7%,0.8%
COc1ccc(NC(=O)/C(C#N)=C/c2ccc(C)o2)cc1,nt,nt,-2.0%,-5.4%,?
O=S(=O)(c1cccc(-c2csc(-c3ccccc3)n2)c1)N1CCOCC1,-7.8%,-1.5,-8.1%,?,?
CCCC1=NN2C(=N)/C(=C\c3cc(C)n(-c4cccc(C)c4)c3C)C(=O)N=C2S1,8.91µM*,8.5,-3.3%,1.9%,-14.0%
CCN1CCN(c2cc(C)c3cc(NC(=O)/C=C/c4ccc(C)cc4)ccc3n2)CC1,nt,nt,10.4%,14.1µM*[quencher],4.47µM*
CN(C)c1nc(NC2CCC(NC(=O)c3ccc(F)c(F)c3)CC2)nc2ccccc12 (stereo unspecified),nt,-3.0,nt,nt,nt
COc1cc(/C=C(\C#N)c2nc3ccccc3[nH]2)cc(OC)c1O,9.0%,-0.7,?,?,7.08µM*
SMILES,KDM4E inh,FBPA coupling cs,Tau FP inhib,Tau fluor cs,Tau ThT inhib
C=CCN1c2ccccc2[C@]23C[C@@H](C(=O)OC)N(S(=O)(=O)c4c(C)noc4C)C2=NC(C(=O)OC)=C(C(=O)OC)[C@H]13,7.9%[11.4 µM],1.5,2.3%[11.6 µM],-7.9%[11.6 µM],-5.8%[11.5 µM]
O=C(Nc1ccc(O)c2c(=O)cc(-c3ccccc3Cl)oc12)c1ccc(Br)cc1,nt,14.3,4.6%,-18.1%,14.1µM*
COc1ccc(-c2nc(C)c(CCNC(=O)c3ccccc3Br)s2)cc1OC,nt,nt,-6.7%,-14.6%,?
COc1ccc2c(c1)-c1nc(NC(=O)c3ccc(Cl)cc3)sc1CC2,nt,nt,-15.7%,-15.9%,-4.4%
CC(=O)c1cc(NC(=O)c2ccccc2)c(=O)oc1C,?,2.9,?,-14.0%,28.2µM*
O=C1c2ccccc2-c2onc3c(Oc4ccccc4)cc(O)c1c23,-6.2%,-1.5,-6.9%,?,17.8µM*
COc1ccc(C2=Nn3c(nnc3-c3cc(OC)ccc3OC)SC2)cc1,nt,0.0,nt,nt,nt
N#Cc1ccc(CS(=O)(=O)c2ccccc2)cc1,-0.8%,-0.6,?,-12.7%,-3.5%
CCOc1cccc(C(=O)Nc2ccc(-c3nc4ncccc4o3)cc2C)c1,nt,nt,4.1%,-5.6%,?
NC1(C(=O)O)CCC1,4.5%,0.8,6.2%,-19.5%,?
CSc1ccccc1NS(=O)(=O)c1ccccc1,0.7%,-13.4,-8.0%,-0.9%,4.8%
O=C(COc1ccc(Cl)cc1)NCCc1csc(-c2cccc(F)c2)n1,nt,nt,4.3%,-2.5%,-10.4%
CCCCC[C@H](O)/C=C/C=C\C=C\[C@@H](O)C/C=C\CCCC(=O)O,-7.2%,1.4,1.4%,-0.9%,-4.4%
O=C(N/N=C1/C[C@@H](O)[C@@H](O)[C@@H]2[C@@H]3C(=O)N(Cc4ccccc4)C(=O)[C@H]3CC[C@@H]12)OCc1ccccc1,nt,0.4,-0.1%[11.6 µM],-2.2%[11.6 µM],-2.8%[11.5 µM]
Cn1c(COc2ccc(Br)cc2)nnc1SC1CCc2ccccc2C1=O (stereo unspecified),?,-56.6*,?,?,31.6µM*
COc1ccc2[nH]c3c4c(ccc3c2c1)C(=O)C=CC4=O,?,-37.6*,11.2µM*,2µM*[quencher],3.55µM*
OC[C@@H]1[C@@H](c2ccc(F)cc2)C(c2ccccc2)=NN1c1ccccc1,nt,-3.1,13.5%[81.3 µM],15.8µM*[quencher],?
CC1CCCN(S(=O)(=O)c2ccc(NC(=O)Cn3nnc(-c4ccccc4F)n3)cc2)C1 (stereo unspecified),-0.3%,-4.7,20µM*,?,7.7%
COc1ccccc1-c1cnnc(N/N=C/c2ccc(-c3cccc(Br)c3)o2)n1,2.3%,1.9,0.0%,?,3.55µM*
Cc1ccc(/C=C2\SC(=S)N(C3CCS(=O)(=O)C3)C2=O)o1 (stereo unspecified),-29.4%,-17.8,1.8%,-8.2%,?
O=C(Nc1cccc([N+](=O)[O-])c1)Nc1ccc2c(c1)OCCO2,-27.3%,-4.8,4.7%,14.1µM*[quencher],?
Cc1nn(-c2nnc(NCc3ccccc3)nn2)c(C)c1Br,1.2%,-17.5,10.5%,?,14.1µM*
CN(C)C(=O)c1ccc(-c2nc(Nc3ccncc3)c3ccccc3n2)cc1,?,-1.4,-7.5%,-18.2%,-3.4%
O=C(NCc1ccccc1)c1c(O)c2ccccc2[nH]c1=O,nt,0.5,nt,nt,nt
